# Assays:
# Assay in all cases: PBM binding z-score (relative to random genomic background probes); higher = stronger binding; sequences stand for … in GC…GCGATTGACAGCGTAGAATGAAGG
# [1] = system: PPARg:RXRa DBDmut IVT, anti-RXR (DBD mutation: RXRa K156A/R161A, NR concentration 270 nM, RXRa partner concentration 90 nM)
# Method in brief: (§1)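 Regression normalization was applied to scanned fluorescence from custom Agilent 4×180K protein-binding microarrays. Before scanning, arrays were incubated 1 h with ligand-free nuclear receptor dimers, and binding was detected with antibodies against each partner (one per run). Binding z-scores use the random background probes as reference.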
# [2] = system: PPARg:RXRa IVT, anti-PPARg (NR concentration 270 nM, RXRa partner concentration 90 nM)
# Method in brief: as §1
# [3] = system: PPARg DBDmut:RXRa IVT, anti-PPARg (DBD mutation: PPARg1 K132A/R137A, NR concentration 270 nM, RXRa partner concentration 90 nM)
# Method in brief: as §1
# [4] = system: PPARg DBDmut IVT, anti-PPARg (DBD mutation: PPARg1 K132A/R137A, NR concentration 270 nM)
# Method in brief: as §1
# [5] = system: PPARg homodimer (NR concentration 180 nM)
# Method in brief: as §1
# [6] = system: PXR:RXRa (NR concentration 270 nM, RXRa partner concentration 90 nM)
# Method in brief: as §1
# [7] = system: PXR homodimer (NR concentration 270 nM)
# Method in brief: as §1
# [8] = system: RARa:RXR (NR concentration 270 nM, RXRa partner concentration 90 nM)
# Method in brief: as §1
# [9] = system: RARa homodimer (NR concentration 270 nM)
# Method in brief: as §1
# [10] = system: RARb:RXRa (NR concentration 270 nM, RXRa partner concentration 90 nM)
# Method in brief: as §1
# [11] = system: RARb homodimer (NR concentration 270 nM)
# Method in brief: as §1
# [12] = system: RARg:RXRa (NR concentration 270 nM, RXRa partner concentration 90 nM)
# Method in brief: as §1
# [13] = system: RARg homodimer (NR concentration 270 nM)
# Method in brief: as §1
# [14] = system: RXRa DBDmut IVT, anti-RXR (DBD mutation: RXRa K156A/R161A, NR concentration 90 nM)
# Method in brief: as §1
# [15] = system: RXRa homodimer (NR concentration 180 nM)
# Method in brief: as §1
# [16] = system: THRa:RXRa (NR concentration 90 nM, RXRa partner concentration 90 nM)
# Method in brief: as §1
# [17] = system: THRa homodimer (NR concentration 90 nM)
# Method in brief: as §1
# [18] = system: VDR homodimer (NR concentration 270 nM)
# Method in brief: as §1
Sequence,PBM binding z-score [1],PBM binding z-score [2],PBM binding z-score [3],PBM binding z-score [4],PBM binding z-score [5],PBM binding z-score [6],PBM binding z-score [7],PBM binding z-score [8],PBM binding z-score [9],PBM binding z-score [10],PBM binding z-score [11],PBM binding z-score [12],PBM binding z-score [13],PBM binding z-score [14],PBM binding z-score [15],PBM binding z-score [16],PBM binding z-score [17],PBM binding z-score [18]
GCGACTGGGGCAATGCAGGTTACCATAAGGTTGG,4.37,4.53,-0.0887,-0.128,0.0203,0.548,-0.5,0.919,-0.465,0.959,1.14,0.631,0.677,-0.584,0.553,2.56,-0.0652,-0.0846
CGTCCATGGTCAATGCTAGGTCAGTGAAAGCATT,0.278,0.623,-0.309,-0.685,0.231,0.368,-0.367,0.816,-0.251,2.17,2.59,2.58,1.9,0.0994,0.519,1.9,0.665,-0.0955
CCTAATGGGCCACGAAAGGTCATTGATTCAGTGA,3.95,4.1,0.487,0.297,2.38,5.44,1.32,5.08,0.945,4.16,4.85,4.78,4.65,1.17,4.84,3.95,0.853,2.52
TCTATCAGGCCAGAGGGTCACTCAAGAGGTACGG,1.69,1.3,-0.288,-0.122,1.01,1.83,0.211,2.39,0.259,2.52,2.89,2.92,2.44,0.811,2.56,2.29,0.348,1.16
CCTAGTTGGTCAGAAGGTCACACACCGGATATGA,1.63,2.85,1.32,0.414,4.39,3.98,1.29,4.56,3.08,3.85,4.46,4.85,4.38,0.926,4.4,3.12,1.59,2.21
TCATATAGGTAATACAGGTGAAAGTTGGCATCTA,4.09,3.7,1.17,1.27,1.53,1.23,0.642,1.77,1.84,0.87,0.923,1.02,0.788,1.86,1.69,1.19,0.467,0.572
TGAATGAGGTTAAAGCTCAGGGAACGTGGCGTCG,2.25,2.59,-0.0715,0.871,0.0932,1.07,-0.806,1.84,-0.696,1.78,0.437,1.9,0.981,1.06,2.71,2.16,0.216,0.0356
